# Shown is part of a subset that was picked to be rich in hits.
# Pf Dd2 inh – Plasmodium falciparum Dd2 growth inhibition | Potency, µM (doses to about 28.9 µM), for the others: top-dose activity, negative = inhibition, most hits filed as inhibitors | AID 1347417 | 4.3% of 120,000 active | P. falciparum Dd2 growth, SYBR Green, 72 h; active = well fitted inhibition curve with a large enough effect;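 note: plate controls were DMSO vehicle for no effect and reference drug for full effect; nearly all actives have a fitted effect of over 65% in size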
#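 Infected erythrocytes (Dd2, 0.3% parasitemia, 2.5% hematocrit final) are added to compound in RPMI-1640/Albumax II medium, grown 72 h at 37C in low oxygen, then lysed with saponin/Triton-X containing SYBR Green and read by fluorescence.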
# * marks the source's active call; other numbers are inactive results; i = inactive; [ ] = another dose, or the depositor's remark. Potency is the fitted concentration of half-maximal effect.
SMILES,Pf Dd2 inh
COc1ccccc1C(=O)N1CCC2(CC1)CC(=O)c1ccc(Cl)cc1O2,-18%
Cc1ccc(-c2cc3c(=O)n(CCNC(=O)c4ccc5c(c4)OCO5)ccn3n2)cc1C,8%
CCn1cc(S(=O)(=O)c2cccc(C)c2)c(=O)c2cc(F)c(N3CCN(c4ccccc4)CC3)cc21,i
COc1ccc(NC(=O)CCNS(=O)(=O)c2cccc3nsnc23)cc1,10%
O[C@@H]1C[C@@H](c2nc(-c3ccc4c(c3)OCO4)no2)N(CCCc2ccccc2)C1,i
CC(C)Oc1cccc2c1c(NC(=O)c1cc(F)cc(C#N)c1)nn2C,-12%
Cc1noc(C)c1CC(=O)N1[C@@H]2CC[C@H]1CC(NC(=O)c1ccc(F)cc1)C2 (stereo not given in full),18%
O=C1CC(c2ccccc2)N(Cc2ccncc2)CCCN(C(=O)c2cc3ccccc3[nH]2)CCN1 (stereo not given),3.5µM*
Cc1c[nH]c(C(=O)N2CCCC(CCc3cccc(C(F)(F)F)c3)C2)c1 (stereo not given),-22%
COc1cc(OC)c(NC(=O)c2c(OC)cc(=O)n3c2CCCC3)cc1Cl,i
CN(CCc1noc(C2CC2)n1)c1ncncc1C(=O)O,1%
COc1ccc(-c2cc3c(ccn3C)c(C(=O)NCCc3cnc[nH]3)n2)cn1,i
Cc1ccccc1CC(=O)N1CCC2(CC1)N(C)C(=O)CS2(=O)=O,-5%
CCOc1ccc(/C=C/C(=O)Nc2sc3c(c2C(=O)OC)CCC3)cc1,16%
CCC(=O)N1CCc2cc(Br)cc(S(=O)(=O)N3CCCC(C(=O)Nc4ccc(CC)cc4)C3)c21 (stereo not given),i
Cc1ccc(C(C(=O)NCc2cc(C)nn2C)N(C)C)cc1 (stereo not given),-9%
Cc1ccc(Nc2c(-c3ccsc3)nc3c(C)cccn23)cc1,i
CCOc1ccc(C(=O)Nc2ccc3nc(SCC(=O)N(C)c4ccccc4)sc3c2)cc1,8.9µM*
Cc1ccc(NC(=O)Nc2cc3c(cc2N2CCCCC2)n(C)c(=O)n3C)cc1Cl,i
Cc1ccc(C)c(CN2C(=O)c3ccccc3Sc3ccc(C(=O)NCCCOC(C)C)cc32)c1,-16%
CCS(=O)(=O)N(C1CC1)C1CCOC2(CCN(C(=O)c3ccc(F)cc3)CC2)C1 (stereo not given),45%
CN1CCC(CNC(=O)c2cc(-c3ccc(F)cc3)cc3ncn(C)c23)CC1=O (stereo not given),6%[44.1 µM]
COc1cc(NC(=O)CCC2CCN(C(=O)c3ccccc3)CC2)cc(OC)c1,i
COc1ccc(-c2c(C)c3cc(OC(=O)N4CCOCC4)ccc3oc2=O)cc1,-17%
O=S(=O)(c1cccnc1)N1CC(c2noc(C3CCCN3CC3CC3)n2)C1 (stereo not given),6.3µM*
SMILES,Pf Dd2 inh
O=C1CCN(S(=O)(=O)c2cccs2)CCCC(c2nc(-c3cccnc3)no2)CCN1 (stereo not given),i
COCC(=O)N1C[C@@H]2CCCN3CCC[C@@H]([C@H]23)[C@H]1CCCC(=O)N1CCOCC1,11%
CCC1CN(CCNC(=O)Cc2c(F)cc(F)cc2F)Cc2cc(OC)ccc2O1 (stereo not given),-19%
COCC1CCN(C(=O)c2coc(COc3cccc(F)c3)n2)C1 (stereo not given),-2%
CCOc1cc(C(=O)Nc2ccc3nc(Nc4cccc(Cl)c4)cc(C)c3c2)cc(OCC)c1OCC,2µM*
COc1ccc(Cl)cc1NC(=O)Cn1nnc(C(=O)NCc2cccs2)c1N,2%
N#Cc1ccc(C(=O)NC2CCN(C(=O)N3CC4CC(C3)[C@H]3CCCC(=O)N3C4)CC2)cc1 (stereo not given in full),i
CC(C)N1CCN(C(=O)CCC[C@@H]2[C@H]3CCCN4CCC[C@@H](CN2C(=O)c2cccnc2)[C@@H]34)CC1,8%
COCCc1nc(-c2cnc(C3CC3)nc2)n(-c2ccc(F)cc2F)n1,-2%
O=C(O)c1cccnc1OC1CCNCC1,27%
COCCNC(=O)c1nc2sccn2c1Br,1%[44.1 µM]
CSc1cccc(NC(=O)Nc2ccc(-c3nnc4n3CCCC4)cc2)c1,25%
Cc1ccc(C(=O)NCC23CCC=C2N(C)C(=O)CC3)cn1 (stereo not given),-29%
Cc1ccc(-c2nc3c(c(SCc4ccc(Br)cc4)n2)Cc2c(CO)cnc(C)c2O3)cc1,-1%
COC[C@H]1CCCN1[C@@H]1[C@H](O)[C@H](CO)O[C@@H]1CN(Cc1ccc(F)cc1)Cc1ccc(F)cc1,4.5µM*
CC(C)(C)C(=O)Nc1nc2c(s1)C[C@@H]1[C@](C)(CO)[C@H](O)CC[C@@]1(C)[C@@H]2CC(=O)NC1CC1,i
CCN(CC)c1cc(CCC(=O)NCc2ccc(Cl)cc2)ccn1,5µM*
COc1ccccc1NC(=O)c1ccc2c(Cl)c3c(nc2c1)CCCC3,12%
Cc1ccc(-c2nc(C(=O)NCc3ccc4c(c3)OCO4)no2)cc1,i
Fc1ccc(C2=CC(c3ccc(F)cc3)n3c(nc4ccccc43)N2)cc1 (stereo not given),67%
O=C1CCN(C(=O)[C@@H]2CCCN2S(=O)(=O)c2ccc3c(c2)CCC3)CCCCCCN1,i
COCCNC(=O)c1cc(-c2ccc(OC)cc2)nc2c1c(C1CCNC1)nn2C (stereo not given),-28%
COc1ccc(Cl)cc1NC(=O)N(C)CC1CCOCC1,-25%
COc1cc(NC(=O)CCN2CCCCO2)ccc1NC(=O)CC(C)C,-5%
Cc1ccsc1CN1CCCCCNC(=O)CC1c1ccccc1 (stereo not given),7.1µM*
SMILES,Pf Dd2 inh
COCC(=O)Nc1ccc([C@@H](O)[C@H]2COCC(=O)N2C)cc1,6%[44.1 µM]
Cc1cnc(CC2CCN(C(=O)C(C)c3ccccc3)CC2)n1Cc1ccc(F)cc1 (stereo not given),2.2µM*
O=Cc1cccc(-c2cccs2)c1,-14%[44.1 µM]
COc1cc(OC)cc(-c2onc(C)c2C(=O)NCc2cccc(C)c2)c1,i
CCn1cc(S(=O)(=O)N2CCC3(CC2)CC(N(C)Cc2ccccc2)CCO3)cn1 (stereo not given),i
Cc1ccccc1Cn1cc(-c2ccncc2)cc1C(=O)N1CCN(c2ccccc2)CC1,3.5µM*
COCCNC(=O)CCCN1C(=O)COc2ccc(C(=O)COc3cc(C)ccc3Cl)cc21,-13%
CCc1ccc(C(=O)c2cn(Cc3ccc(F)cc3)c3cc(OC)c(OC)cc3c2=O)cc1,11µM*
NC(=O)CCN1CCc2onc(-c3ccccc3F)c2C1,5%
CSc1ccc(-c2ccc3c(c2)C(=O)N2CCN(C(=O)C4CCCCC4)C[C@@H]2C(=O)N3)cc1,8.9µM*
COc1ccc(C(=O)Nc2ccc3nc(N4CCC(C)CC4)cc(C)c3c2)cc1,-12%
O=C1CC(C(=O)N2CCC(O)(c3cccnc3)CC2)CN1Cc1ccccn1 (stereo not given),-7%
COc1ccc(-c2nc3c(c(SCC(=O)Nc4ccccc4OC)n2)Cc2cccc(C)c2O3)cc1,11µM*
Cc1cccc(CNC(=O)C2(c3ccc(NS(C)(=O)=O)cc3)CCCCC2)c1,i
CCN(CC)CCNC(=O)c1c(OCCOC)cc(=O)n2c1CCOCC2,-3%
COc1ccc(-c2c(C)c3ccc(O)c(CN4CCCC4)c3oc2=O)cc1,3.2µM*
